D3 ag: activates the human D3 dopamine receptor; P35462; AID 652048; max activation, %; D3R DiscoveRx beta-arrestin cells, luminescence, 90 min; 410,000 tested, 0.58% active; in the data active = max activation above about 30%
Target sequence (P35462 whole entry, looked up): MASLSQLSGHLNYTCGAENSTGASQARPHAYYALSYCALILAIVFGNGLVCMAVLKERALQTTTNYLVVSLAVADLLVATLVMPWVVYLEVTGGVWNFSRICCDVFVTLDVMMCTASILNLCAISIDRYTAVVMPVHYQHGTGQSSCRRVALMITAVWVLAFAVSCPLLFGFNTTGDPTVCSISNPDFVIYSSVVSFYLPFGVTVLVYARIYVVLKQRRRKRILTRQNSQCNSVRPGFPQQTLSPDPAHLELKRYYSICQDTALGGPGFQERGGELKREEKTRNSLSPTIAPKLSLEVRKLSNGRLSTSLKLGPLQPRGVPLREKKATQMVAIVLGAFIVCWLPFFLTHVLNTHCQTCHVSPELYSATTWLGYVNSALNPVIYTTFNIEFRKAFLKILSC
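Agonist mode: compounds and dopamine controls were applied to plated cells for 90 min at 37 degrees C after an overnight attachment at 1500 cells/well. Luminescent read-out followed 30 - 60 minutes at room temperature with DiscoveRx detection reagent.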
D1 ag: agonists of human D1 dopamine receptor | P21728 | HEK293 T-REx D1 cells, calcium flux, agonist mode | activation, % at 2 µM | 360,000 tested, 1% active | AID 504660; in the data active = activation above about 30%
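Tetracycline-induced HEK293 TREx D1 cells, force-coupled to calcium signalling, were dye-loaded with a no-wash calcium kit. Compound was pin-added after a 10 s baseline. Fluorescence was read kinetically at 1 cycle/s for 180 s, with calcium rises flagged as agonism.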
D3 antag: D3 dopamine receptor (human) antagonism; P35462; max response, negative = inhibition, %; D3R cells, DiscoveRx beta-arrestin luminescence, antagonist mode; active compounds read low; 360,000 tested, 2.5% active; AID 652054; in the data active = max response below about -50%; inconclusive = no clear call, values can overlap the other calls
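Cells expressing the human receptor were seeded at 1500 cells/well, incubated overnight at 37 degrees C in 5% CO2, then exposed to library compounds with dopamine controls for 90 minutes at 37 degrees C before luminescent detection.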
D1 antagonist: human D1 dopamine receptor antagonism; 360,000 tested, 3.2% active; HEK293 TREx D1 cells, calcium flux, dopamine EC80; active compounds read low; P21728; AID 504652; activity change, negative = inhibition, % at 10 µM; in the data active = activity change below about -30%
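Tetracycline-induced HEK293 T-REx cells with force-coupled D1 receptor were loaded with a no-wash calcium dye. Compound was added after a 10 s baseline and read kinetically for 180 s; EC80 dopamine was then added and calcium flux followed another 180 s.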
D1 potentiator: potentiators of human D1 dopamine receptor | 360,000 tested, 0.036% active | HEK293 TREx D1 cells, calcium flux, dopamine EC20 potentiation | P21728 | potentiation, % at 10 µM; in the data active = potentiation above about 30%
Large screens that a line does not name were inactive; ! = not confirmed by another sample. Compounds with a hit are over-represented: about 6% of the library has one in this group of screens.

CC1CCCN(CCS(=O)(=O)c2ccccc2)C1 (stereo not drawn)	none (no result: D1 ag, D1 antagonist, D1 potentiator)
CN(Cc1ccccc1)C(C(=O)NC1CCCCC1)c1ccc(Cl)cc1 (stereo not drawn)	none (no result: D3 antag)
O=C(NNc1c(Cl)cccc1Cl)c1c(F)cccc1Cl	D1 antagonist -35
CN1CCN(CCCC(=O)c2ccc(F)cc2)CC1	D3 antag -60
COc1ccc2c(C)c(CCC(=O)NCc3ccccc3OC)c(=O)oc2c1	none (no result: D3 antag)
Cc1ccsc1CCN1C(=O)N(c2ccc(F)cc2)C(=O)C1CC(=O)Nc1ccccc1 (stereo not drawn)	D1 antagonist -30.5 (no result: D3 antag)
COc1ccc(-c2ccc(=O)n(CC(=O)Nc3ccc(N(C)C)cc3)n2)cc1	none (no result: D3 antag)
CC(N)C(=O)NC(C(=O)N1CCCC1C(=O)NC(c1ccccc1)c1ccccc1)C(C)C (stereo not drawn)	none
CSc1nn(CC(=O)Nc2ccc(C)cc2C)c(N)c1S(=O)(=O)c1ccc(Cl)cc1	none (no result: D3 antag)
COc1cccc2cc(-c3ccccc3)c(=O)oc12	D1 antagonist -31
COc1ccc(Cl)cc1Cn1c(C)c(C(=O)NCc2ccc(F)cc2)sc1=O	D3 antag inconclusive (no result: D1 ag, D1 antagonist, D1 potentiator)
Cc1ccc(CCNC(=O)c2c(C)oc3ncn(CC(C)C)c(=O)c23)cc1	none (no result: D3 antag)
Cc1ccc(CN2CCN(CCCn3cnc4c(OCc5ccccc5)ncnc43)CC2)cc1	D3 antag -53 (no result: D1 ag, D1 antagonist, D1 potentiator)
O=C(CCSc1ccccc1)N1CCN(c2ccccc2)CC1	none
Cc1cc(Cl)ccc1NC(=O)C(=O)NCc1ccco1	none (no result: D3 antag)
COc1ccc(-n2c(=O)c3ccc(C(=O)NCc4ccc(C)cc4)cc3n(Cc3cccc(Cl)c3)c2=O)cc1	none (no result: D3 antag)
O=C(NCCN1CCN(c2ccccc2)CC1)Nc1ccc(Cl)cc1	D1 ag 30, D3 antag -55, D1 antagonist -32
Cc1ccc(C(=O)NCCN2C3=NC[C@@H](Cc4ccccc4)N3C[C@H]2Cc2ccc(O)cc2)cc1Br	D3 antag -57.6
COc1ccc(OC)c(C(=O)CSc2nnc(Cc3cccs3)n2CCc2ccccc2)c1	D1 ag 51
C[C@H](O)C(=O)Nc1c(I)c(C(=O)NC(CO)CO)c(I)c(C(=O)NC(CO)CO)c1I	none (no result: D1 ag, D3 antag, D1 antagonist, D1 potentiator)
O=C(Nc1ccc2c(c1)OCCO2)C1CCCN(S(=O)(=O)c2cccc3nsnc23)C1 (stereo not drawn)	D1 antagonist -36, D1 potentiator 38
N#Cc1nc(COc2ccccc2)oc1N1CCN(Cc2ccccc2)CC1	none
COc1ccccc1N(CC(=O)NCCSCc1ccc(C)cc1)S(=O)(=O)c1ccccc1	D1 antagonist -32
CC1CCCN(CCCNC(=O)c2ccc3c(c2)N(Cc2cccc(Cl)c2)C(=O)c2ccccc2S3=O)C1 (stereo not drawn)	D3 antag -117 (no result: D1 ag, D1 antagonist, D1 potentiator)
CS(=O)(=O)c1ncc(Cl)c(C(=O)Nc2ccc(OC(F)F)cc2)n1	D3 antag -151.6, D1 antagonist -38.4
CCOC(=O)c1c(CC(C)C)csc1NC(=O)COC(=O)c1ccc(O)cc1	D3 ag 36
CC(=O)N1CCCc2cc(S(=O)(=O)N3CCCC(C(=O)NCc4ccccc4Cl)C3)ccc21 (stereo not drawn)	D1 antagonist -42!
COc1ccc(NS(=O)(=O)c2ccc(NC(=O)C3CC3)cc2)cc1	D1 antagonist -87.2
CCOc1ccccc1CNC(=O)C1CCN(C(=O)N2CC(CC)Oc3ccc(C)cc32)CC1 (stereo not drawn)	none (no result: D3 antag)
O=S(=O)(NCc1cccs1)c1ccc(Br)cc1	D1 antagonist -33
CC1(C)N([O-])C(c2ccccc2)=C[N+](=O)C1(C)C	none
CC1(C)c2ccccc2N2CC(=O)N[C@@]21/C=C/C=C/c1ccccc1	none
Cc1ccccc1NC(=O)CN1C(=O)COc2ccc(Cl)cc21	D1 antagonist -92
CC(C)N1C(=O)NC2(c3ccccc3)N(C)C(=O)N(C)C12c1ccccc1 (stereo not drawn)	none
O=C(NCc1ccccc1)c1ccc(NC(=O)c2nsc3ccccc23)cc1	none (no result: D3 antag)
Cc1cc(F)ccc1NC(=O)CCS(=O)(=O)c1cc2c(cc1C)NC(=O)CO2	none (no result: D3 antag)
COc1ccc(OC)c(C(=O)CSc2nnc(-c3cccs3)n2C)c1	none
N=c1sccn1CC(=O)N1CCc2ccccc21	D3 antag -65
COc1ccc(OCC(=O)Nc2cc(OC)ccc2N2CCCCC2)cc1	D3 ag 36
Cc1cc(N2C(=O)c3ccc(C(=O)Nc4ccc(O)cc4C(=O)O)cc3C2=O)no1	D1 antagonist -35
O=C(Nc1ccccc1)N1CCN(c2cccc(C(F)(F)F)c2)CC1	D1 antagonist -34
CCCCN(CC)C(=O)CSc1nc2c(sc3ccccc32)c(=O)n1CCc1ccccc1	none (no result: D3 antag)
COc1ccccc1N1CCN(CCCNc2cc(=O)n(C)c(=O)n2C)CC1	D3 antag -62
CC1CCN(C2=NC(=O)/C(=C/c3cccc(O)c3)S2)CC1	D3 antag -85.0
Cc1ccc(S(=O)(=O)c2nc(S(=O)(=O)c3ccccc3)sc2NCCCOC(C)C)cc1	none (no result: D3 antag)
COc1ccc(N2CCN(C(=O)C3CCN(S(=O)(=O)c4cn(C)cn4)CC3)CC2)cc1	none (no result: D3 antag)
COc1ccccc1NC(=O)Cn1c(=O)n(-c2ccc(C)cc2)c(=O)c2c1cnn2C	none (no result: D3 antag)
S=C(NCc1ccco1)NCC(c1ccco1)N1CCCCC1 (stereo not drawn)	D3 antag -66
O=C(CCCN1Cc2ccccc2C1)c1ccc(F)cc1	D3 antag -151, D1 antagonist -71
Cc1ccc(S(=O)(=O)NNC(=O)C2Cc3c(ccc4ccccc34)O2)cc1 (stereo not drawn)	D1 ag 32.6
CC(C)(C)NS(=O)(=O)c1ccc(OCC(=O)Nc2ccc3c(c2)OCCO3)cc1	D1 antagonist -30
Cc1ccc(-n2nnc3c(=O)n(Cc4cc(C)ccc4C)cnc32)cc1	D3 antag -68
CN1CCN(C(=O)c2ccc3ccccc3c2)CC1	D3 antag -83
COc1ccc(N=N/C(=C\O)C(=O)c2cccs2)cc1	none
Oc1ccc(CNc2cccc(F)c2F)c2cccnc12	none (no result: D3 ag, D3 antag)
CCCCC(CC)CNC(=O)c1ncn[nH]1 (stereo not drawn)	none
Cc1ccc(NC(=O)CSc2nc3c([nH]c4ccccc43)c(=O)n2C)cc1	D1 antagonist -33
O=C1c2ccccc2C(=O)N1CCc1c(-c2[nH]c3ccccc3c2CCN2C(=O)c3ccccc3C2=O)[nH]c2ccccc12	none (no result: D1 ag, D1 antagonist, D1 potentiator)
CCN(CC)S(=O)(=O)c1cc(C)c(C)cc1OCC(=O)NC1CCCC1	D1 antagonist -34.5
Cc1ccc(CNC(=O)C2CCN(S(=O)(=O)c3ccc4[nH]c(=O)ccc4c3)CC2)cc1	none (no result: D3 antag)
CCO[C@H]1OC(C(=O)O)=C[C@@H](c2ccc3c(c2)OCO3)[C@@H]1CCCO	D1 potentiator 62.5
CCOC(=O)c1nnn(C(CC)C(=O)Nc2ccc(F)cc2)c1C(=O)OCC (stereo not drawn)	none (no result: D3 antag)
CN1CCN(C(=O)CCN2C(=O)c3ccccc3C2=O)CC1	none

Compound activity from PubChem.
